Inconclusive results are not listed. Calls of active or inactive are those of the source. Calls come from the whole dose curve; as a rule, active = well fitted curve in the direction sought with a large enough effect; inconclusive = small, poorly fitted or top-dose-only effect, or another doubt; inactive = no such curve, though single readings can be large; an effect the other way counts as inactive or inconclusive.
What was measured:
[1] = Cell Viability - N2a (AID 540); note: nearly all actives have a fitted effect of over 45% in size
In short: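 Mouse neuroblastoma N2a cells, 1500/well, exposed to compounds 40 h at 37 °C in complete medium. Viability measured as cellular ATP by CellTiter-Glo luminescence; AC50 from Hill fits of concentration-response.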

[2] = Cell Viability - NIH 3T3 (AID 541); note: nearly all actives have a fitted effect of over 25% in size
In short: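 Mouse NIH 3T3 fibroblasts, 1000 cells/well, rested 5 hr at 37 °C, then exposed to compound for 40 hr at 37 °C in complete medium. Viability read as intracellular ATP by CellTiter-Glo luminescence; AC50 from Hill-equation fits of concentration-response data.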

[3] = Cell Viability - HUV-EC-C (AID 542); note: nearly all actives have a fitted effect of over 35% in size
In short: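 HUV-EC-C human vascular endothelial cells, 1000/well, exposed to compound for 40 hr at 37 °C in complete medium. Intracellular ATP was read by CellTiter-Glo luminescence. AC50 came from Hill-equation fits of concentration-response data.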

[4] = Cell Viability - H-4-II-E (AID 543); note: nearly all actives have a fitted effect of over 35% in size
In short: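 Rat hepatoma H-4-II-E cells, 1500 per well, treated 40 h at 37 °C in complete medium. Cellular ATP read by CellTiter-Glo luminescence; AC50 from Hill fits of concentration-response.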

[5] = Cell Viability - SH-SY5Y (AID 544); note: nearly all actives have a fitted effect of over 55% in size
In short: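 SH-SY5Y human neuroblastoma cells (1500/well) incubated 5 h, then compound-treated 40 h at 37 °C in complete medium. Viability read as intracellular ATP by CellTiter-Glo luminescence after 20 min; AC50 from Hill-equation fits of qHTS concentration-response.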

[6] = Cell Viability - Renal Proximal Tubule (AID 545); note: nearly all actives have a fitted effect of over 40% in size
In short: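 Viability taken as intracellular ATP (CellTiter-Glo luminescence) after 40 hr, 37 °C compound treatment of primary proximal tubule cells from rat kidney, 1000 cells/well; Hill-equation fits of qHTS concentration-response data gave AC50.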

[7] = Cell Viability - Mesenchymal (AID 546);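 note: cells exposed to compound for 40 hours before reading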
In short: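 Human kidney mesenchymal cells from normal renal glomeruli, 1000 cells/well, rested 5 hr at 37 °C, then treated 40 hr at 37 °C in complete medium. Cellular ATP read by CellTiter-Glo luminescence; AC50 from Hill-equation fits.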

[8] = Cellular Toxicity (caspase-3) HepG2 (AID 654);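 note: cells exposed to compound for 16 hours before reading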
In short: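 HepG2 cells (1500/well) were treated 16 h at 37 °C in complete medium, then caspase 3/7 activity was read by Caspase-Glo luminescence. Data were normalized to DMSO and 100 uM tamoxifen; AC50 came from Hill-equation fits of qHTS concentration-response.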

[9] = Cellular Toxicity (caspase-3) Jurkat (AID 655);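 note: cells exposed to compound for 16 h at 37 °C before reading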
In short: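 Luminescent Caspase-Glo 3/7 read-out (20 min, room temperature) after 16 h compound treatment at 37 C of 5000 Jurkat cells per well. AC50 derived by Hill-equation fitting, scaled between DMSO basal and 100 uM tamoxifen stimulation.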

[10] = Cellular Toxicity (caspase-3) HUV-EC-C (AID 656)
In short: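 Luminescent Caspase-Glo 3/7 readout after 16 h, 37 °C compound exposure of HUV-EC-C endothelial cells, 1000 per well, complete medium. AC50 derived by Hill fitting, with DMSO as baseline and 100 uM tamoxifen as full activation.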

[11] = Cellular Toxicity (caspase-3) SHSY5Y (AID 657)
In short: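 Luminescent Caspase-Glo 3/7 read-out, 1 hr room temperature, follows 16 hours of compound treatment of SH-SY5Y cells at 37 °C. Normalization: DMSO basal, 10 uM staurosporine as 100%; AC50 values from Hill-equation concentration-response fits.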

[12] = Cellular Toxicity (caspase-3) BJ (AID 658)
In short: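 BJ human foreskin fibroblasts, 1000 cells/well, treated 16 hours at 37 °C in complete medium; caspase 3/7 activity by Caspase-Glo luminescence after 1 hr at room temperature. Normalized to DMSO and 10 uM staurosporine; AC50 from Hill fits.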

[13] = Cellular Toxicity (caspase-3) MRC-5 (AID 659)
In short: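 MRC-5 human normal lung fibroblasts, 1500 cells/well, treated 16 h at 37 °C in complete medium. Caspase 3/7 measured by Caspase-Glo luminescence after 1 h at room temperature. Normalized to DMSO and 10 uM staurosporine; AC50 from Hill fit.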

[14] = Cellular Toxicity (caspase-3) Mesangial (AID 660)
In short: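 Human renal glomerular mesangial cells, 1000/well, 5 h at 37 C before 16 h compound treatment. Caspase-Glo 3/7 luminescence after 20 min; normalized to DMSO and 100 uM tamoxifen, AC50 from Hill fit.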

[15] = Cellular Toxicity (caspase-3) SK-N-SH (AID 661)
In short: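 Human SK-N-SH neuroblastoma cells, 1500/well, were exposed to compounds for 16 hours at 37 °C. Caspase-Glo 3/7 luminescence was normalized to DMSO (basal) and 10 uM staurosporine (100%), and AC50 came from a Hill fit.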

[16] = Cellular Toxicity (caspase-3) H-4-II-E (AID 663);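 note: cells exposed to compound for 16 hr before readout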
In short: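 Rat hepatoma H-4-II-E cells (1500/well) plated 5 hr, then exposed to compound titrations for 16 hr at 37 °C. Caspase-Glo 3/7 luminescence read after 20 min at RT; data normalized to DMSO and 100 uM tamoxifen, AC50 from Hill fits.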

[17] = Cellular Toxicity (caspase-3) Hek293 (AID 664);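 note: cells exposed to compound for 16 h at 37 °C before readout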
In short: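 HEK293 cells in complete medium treated 16 h at 37 °C, then Caspase-Glo 3/7 luminescence read after 20 min at room temperature. Normalized to DMSO and 100 uM tamoxifen; AC50 from Hill fit of concentration-response.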

Measured: outcome

Cc1cc(O)c2c(c1)C(=O)c1cccc(O)c1C2=O
inactive: all assays above
